According to PubChem BioAssay (Tox21):
“And” between values parts separate entries of the source, which are not always exact repeats. Identical values can stand only once. Results filed as inconclusive are left out. Entries that show only a call come without a potency. Some structures have more than one record in an assay (separate samples or runs), and their calls can disagree. The source made the active and inactive calls. Unless noted, calls come from the whole dose curve; as a rule, active = well fitted curve in the direction sought with a large enough effect in the repeat runs; inconclusive = weak or mixed curves; inactive = no such curve, though single readings can be large; an effect the other way counts as inactive or inconclusive.

Tests used:
[1] = qHTS assay to identify small molecule agonists of the hypoxia (HIF-1) signaling pathway - cell viability counter screen (AID 1224844; calls by dose curve; note: nearly all actives have a fitted effect of over 50% in size; note: potency is the fitted concentration of half-maximal effect)
Summary of the method: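 Same wells as the HIF-1 reporter screen; ME-180 cells carrying HRE-bla, 17 hr treatment at 37C; CellTiter-Glo luminescence read after 30 min at room temperature.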

[2] = qHTS assay to identify small molecule agonists of the hypoxia (HIF-1) signaling pathway (AID 1224846; active = well fitted activation curve with a large enough effect in the signal ratio in the repeat runs, not every such curve was filed as active; the % refers to the signal ratio)
Summary of the method: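 In ME-180 cells bearing an HRE-bla construct, 17 h treatment with DMSO-dissolved compounds at 37C was followed by CCF4-AM loading to quantify reporter induction.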

[3] = qHTS assay to identify small molecule agonists of H2AX - cell viability counter screen (AID 1224847; calls by dose curve; note: top concentration of the series differs between compounds; nearly all actives have a fitted effect of over 30% in size)
Summary of the method: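 Compounds tested at 15 concentrations were incubated 3 hr at 37C with wild-type CHO-K1 cells; cellular ATP-based luminescence (CellTiter-Glo) indicated viability.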

[4] = qHTS assay to identify small molecule antagonists of the estrogen related receptor (ERR) signaling pathway from Tox21 library (AID 1224848); note: nearly all actives have a fitted effect of over 50% in size; note: potency is the fitted concentration of half-maximal effect
Summary of the method: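 Compounds dissolved in DMSO are pin-transferred onto ERR reporter cells (2,000 per well) that have settled for 6 h at 37 C. Plates then incubate 18 h at 37 C before ONE-Glo luciferase reagent and a luminescence read 30 min later.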

[5] = qHTS RealTime-Glo MT Cell Viability Assay in HepG2 cells - 24 hour (AID 1224867); note: nearly all actives have a fitted effect of over 50% in size
Summary of the method: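 HepG2 cells (600/well) were dispensed with RealTime-Glo reagents, incubated 5 h at 37 °C, then treated with compounds in DMSO for up to 40 h. Nonlytic NanoLuc luminescence reflecting viable cells was read at each stated time point.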

[6] = qHTS RealTime-Glo MT Cell Viability Assay in HEK293 cells - 32 hour (AID 1224868); note: nearly all actives have a fitted effect of over 50% in size; note: potency is the fitted concentration of half-maximal effect
Summary of the method: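 HEK293 cells seeded with NanoLuc/prosubstrate reagent, rested 5 h at 37 C, then dosed and kept at 37 C up to 40 h. Nonlytic real-time luminescence from viable cells read at 0, 8, 16, 24, 32 and 40 h.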

[7] = A CellTox Green Cytotoxicity Assay to monitor cytotoxicity in HEK293 cells - 0 hour (AID 1224869); note: nearly all actives have a fitted effect of over 50% in size
Summary of the method: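 Homogeneous no-lysis format: HEK293 cell suspension mixed with CellTox Green reagent, seeded, incubated 5 h at 37 C/5% CO2, then dosed by pintool with compound in DMSO.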

[8] = qHTS RealTime-Glo MT Cell Viability Assay in HepG2 cells - 40 hour (AID 1224870); note: nearly all actives have a fitted effect of over 50% in size
Summary of the method: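 HepG2 cells (600/well) mixed with RealTime-Glo MT reagent, settled 5 h at 37 C/5% CO2 before compound addition. Nonlytic NanoLuc luminescence from viable-cell prosubstrate reduction read repeatedly during 40 h treatment at 37 C.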

[9] = qHTS assay to identify small molecule agonists of the estrogen related receptor (ERR) signaling pathway from Tox21 library (AID 1224849; calls by dose curve; note: nearly all actives have a fitted effect of over 15% in size); conditions: ERR reporter cell line, ONE-Glo luciferase, 18 h; at 92.4 µM (top of the series)
Summary of the method: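 Reporter cells (ERR, NTP source) treated with Tox21 10K compounds 18 h, 37 C. Readout: ONE-Glo luminescence, 30 min RT.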

[10] = qHTS assay to identify small molecule agonists of H2AX (AID 1224845; active = well fitted activation curve with a large enough effect in the signal ratio in the repeat runs, not every such curve was filed as active; the % refers to the signal ratio)
Summary of the method: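 Wild-type CHO-K1 cells, plated overnight, exposed 3hr at 37C to 15 concentrations (0.76% DMSO final). Lysed, then HTRF anti-pH2AX (S139) cryptate and anti-H2AX-d2 antibodies, 24 hr room temperature; 665/620 nm emission read.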

Row | Compound | Potency [1] | outcome [2] | Potency [3] | Potency [4] | Potency [5] | Potency [6] | Potency [7] | Potency [8] | activity change, positive = activation [9] | activity change, negative = cytotoxicity [1] | Potency [10]
1 | CCCCCC(C)=O | inactive | inactive | inactive | inactive | inactive | inactive | inactive | inactive |  |  | 
2 | N#CCC(=O)O | inactive | inactive | inactive | inactive | inactive | inactive | inactive | inactive | 4.35% (inactive) and -0.59% (inactive) |  | 
3 | CCCCCCCCCCCC(=O)N(C)CC(=O)O |  | inactive | inactive |  | inactive | inactive | inactive | inactive |  | 0.126% [at 6.97 µM] (inactive) | inactive
4 | CC(=O)OC[C@H]1O[C@@](COC(C)=O)(O[C@H]2O[C@H](COC(C)=O)[C@@H](OC(C)=O)[C@H](OC(C)=O)[C@H]2OC(C)=O)[C@@H](OC(C)=O)[C@@H]1OC(C)=O | inactive | inactive | inactive |  | inactive | inactive | inactive | inactive |  |  | inactive
5 | Cc1cccc(C)c1[N+](=O)[O-] | inactive | inactive | inactive |  | inactive | inactive | inactive | inactive |  |  | inactive
6 | CC(C)=CCC/C(C)=C/C=O | inactive | inactive | inactive |  | inactive | inactive | inactive | inactive |  |  | inactive
7 | O=C(NCC1CCCCN1)c1cc(OCC(F)(F)F)ccc1OCC(F)(F)F (stereo not given) | inactive |  | inactive |  | inactive | inactive | inactive | inactive |  |  | inactive
8 | CC(CN1c2ccccc2Sc2ccccc21)N(C)C (stereo not given) | 39.3 µM (active) |  |  | 61.8 µM (active) and 68.6 µM (active) and inactive |  | 39.3 µM (active) and 43.6 µM (active) and 6.01 µM (active) | inactive | inactive |  |  | inactive
9 | Cc1ccc([N+](=O)[O-])cc1N | inactive | inactive | inactive |  | inactive | inactive | inactive | inactive |  |  | inactive
10 | CC(C=O)Cc1ccc(C(C)(C)C)cc1 (stereo not given) | inactive | inactive | inactive | inactive | inactive | inactive | inactive | inactive |  |  | 
11 | C=C(C)CC(C)(C)C | inactive | inactive | inactive |  | inactive | inactive | inactive | inactive |  |  | inactive
12 | C[Si](C)(C)N[Si](C)(C)C | inactive | inactive | inactive |  | inactive | inactive | inactive | inactive |  |  | inactive
13 | CCCN(CCC)C(=O)SCC | inactive | inactive | inactive |  | inactive | inactive | inactive | inactive |  |  | inactive
14 | OC1CCCCC1 | inactive | inactive | inactive |  | inactive | inactive | inactive | inactive |  |  | inactive
